The nature of test [1]: CPHEA_Stoker_NIS_Cytotoxicity: Cytotoxicity Assessment for CPHEA's Radioactive Iodide Uptake (RAIU) Assay for Sodium/Iodide Symporter (NIS) Inhibition, Stoker and Laws Labs (AID 2283897). Put shortly: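 hNIS-HEK293T-EPA cells, human NIS expressed in HEK293T, treated 2 h with chemicals (0.001–100 uM, 0.5% final DMSO). ATP content read by CellTiter-Glo luminescence; loss of signal analysed relative to DMSO.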

Test [2] relates to Sodium/Iodide Symporter (NIS), SLC5A5 (gene 6528). In words: CPHEA_Stoker_NIS_Inhibition_RAIU: CPHEA's Radioactive Iodide Uptake (RAIU) Assay for Sodium/Iodide Symporter (NIS) Inhibition, Stoker and Laws Labs (AID 2283841). Put shortly:
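hNIS-HEK293T-EPA cells incubated 2 h at room temperature with compound (0.001–100 uM, 0.5% DMSO) and 329 pM final 125I in HBSS/10 mM HEPES, pH 7.4. Intracellular 125I counted; normalised to DMSO maximal uptake, triplicate, three biological replicates.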

For test [3], the system named is zebrafish Estrogen Receptor (ER2b), gene 317733. Kind of test: ATG_zfER2b_XSP2: Attagene TRANS-FACTORIAL Multi-Species (XSP2) HepG2 Assay for zebrafish Estrogen Receptor (ER2b) (AID 2283823).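 Note: fitted upward as reporter gain over DMSO so potency reflects activation.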 Put shortly:
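In this multiplexed trans-activation format, HepG2 cells expressing exogenous NR-Gal4 fusions drive GAL4-UAS reporters. Exposure lasts 24 h, and reporter mRNA induction is read by RT-PCR with capillary electrophoresis detection.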

Test [4] deals with frog Estrogen Receptor (ER2), gene 100174814. In words: ATG_frER2_XSP2: Attagene TRANS-FACTORIAL Multi-Species (XSP2) HepG2 Assay for frog Estrogen Receptor (ER2) (AID 2283828). The gist of the method: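 Human liver HepG2, transient MRTU transfection (TRANS format, exogenous NR–Gal4). 24 h cpd exposure. Total RNA → RT → PCR → FAM label → HpaI cut → CE. Positive direction vs DMSO.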

For test [5], the target named is mouse Peroxisome Proliferator-activated Receptor gamma (PPARg), Pparg (gene 19016) (UniProt P37238). Kind of test: ATG_mPPARg_XSP2: Attagene TRANS-FACTORIAL Multi-Species (XSP2) HepG2 Assay for mouse Peroxisome Proliferator-activated Receptor gamma (PPARg) (AID 2283830).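 Note: hits are gains in reporter mRNA above DMSO so AC50 marks activation.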 The gist of the method:
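HepG2 cells transiently transfected with GAL4-UAS reporter units for chimeric NR-Gal4 proteins including mouse PPARg, exposed 24 h; medium contained 3 nM 6-alpha-fluorotestosterone and 1.5 nM norgestrel. Reporter mRNA quantified by RT-PCR, HpaI digestion and capillary electrophoresis, vs DMSO.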

The target of test [6] is zebrafish Thyroid Hormone Receptor alpha (TRa), thraa (gene 30670) (UniProt Q98867). In words: ATG_zfTRa_XSP2: Attagene TRANS-FACTORIAL Multi-Species (XSP1) HepG2 Assay for zebrafish Thyroid Hormone Receptor alpha (TRa) (AID 2283832).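 Note: actives raise zebrafish TRa-Gal4 reporter transcript above DMSO baseline.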 The gist of the method:
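Chimeric receptor-Gal4 activity was assessed in transfected human liver HepG2 cells 24 h after dosing, using reporter transcript levels detected by RT-PCR and capillary electrophoresis. DMSO served as baseline.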

The subject of test [7] is turtle Thyroid Hormone Receptor, alpha (TRa), gene 101949057. Kind of test: ATG_trTRa_XSP2: Attagene TRANS-FACTORIAL Multi-Species (XSP1) HepG2 Assay for turtle Thyroid Hormone Receptor, alpha (TRa) (AID 2283834).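 Note: hits raise reporter mRNA over the DMSO baseline so AC50 marks activators.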 Put shortly: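 Gain-of-signal reporter transcription measured in transiently transfected HepG2 at 24 h post-dose. Fluorescent RT-PCR products were resolved by capillary electrophoresis and compared with DMSO vehicle.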

For test [8], the target named is zebrafish Thyroid Hormone Receptor beta (TRb), thrb (gene 30607) (UniProt Q9PVE4). Kind of test: ATG_zfTRb_XSP2: Attagene TRANS-FACTORIAL Multi-Species (XSP1) HepG2 Assay for zebrafish Thyroid Hormone Receptor beta (TRb) (AID 2283836). The gist of the method:
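Fluorescence of labelled reporter cDNA fragments, separated by capillary electrophoresis, gives mRNA induction from exogenous NR-Gal4 chimeras in transiently transfected HepG2 cells after 24 h dosing; 3 nM 6-alpha-fluorotestosterone and 1.5 nM norgestrel included in the run.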

Test [9] concerns the target frog Thyroid hormone Receptor alpha (TRa), thra-a (gene 397942) (UniProt P15204). In words: ATG_frTRa_XSP2: Attagene TRANS-FACTORIAL Multi-Species (XSP2) HepG2 Assay for frog Thyroid hormone Receptor alpha (TRa) (AID 2283839). Put shortly:
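Frog thyroid receptor alpha was tested as an exogenous NR-Gal4 fusion in transiently transfected HepG2 cells. After 24 h chemical treatment, reporter mRNA induction was quantified by RT-PCR and capillary electrophoresis, with gain-of-signal analysed relative to DMSO.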

The nature of test [10]: CEETOX_H295R_11DCORT_noMTC: CeeTox H295R High-throughput Steroidogenesis Assay for 11-Deoxycortisol (11DCORT), maximum tolerated concentration (MTC) filtered results only (AID 2283911; active = hit-call score of the fitted dose curve at least 0.9, where 1 is the maximum; inactive = score below 0.9). The note with it: actives raise or lower the signal. The gist of the method:
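Readout is 11-deoxycortisol in culture medium by reverse-phase HPLC with MS/MS, after 48 h chemical treatment of forskolin-primed H295R cells. Values are relative to DMSO and unfiltered for cytotoxicity.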

The nature of test [11]: CEETOX_H295R_OHPREG_noMTC: CeeTox H295R High-throughput Steroidogenesis Assay for OH-Pregnenolone (OHPREG), maximum tolerated concentration (MTC) filtered results only (AID 2283912; active = hit-call score of the fitted dose curve at least 0.9, where 1 is the maximum; inactive = score below 0.9). The note with it: actives raise or lower the signal. Put shortly: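 H295R human adrenal cells, forskolin-prestimulated (10 uM, 48 h), then exposed to test chemical in 0.1% DMSO for 48 h. 17alpha-hydroxypregnenolone in medium measured by HPLC-MS/MS after MTBE extraction; bidirectional fit versus DMSO, concentrations not MTC-filtered.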

The structures appear in SMILES notation. Where “and” joins values, the source holds several entries; their conditions need not be identical. Equal values may be shown once. Results filed as inconclusive are left out. Calls of active or inactive are those of the source. Rule for the calls, unless noted: active = hit-call score of the fitted dose curve at least 0.9, where 1 is the maximum; inconclusive = response in the unintended direction; inactive = score below 0.9.

Chain of mouse Peroxisome Proliferator-activated Receptor gamma (PPARg), Pparg (gene 19016) (P37238 whole entry, looked up, the tested form may be a part): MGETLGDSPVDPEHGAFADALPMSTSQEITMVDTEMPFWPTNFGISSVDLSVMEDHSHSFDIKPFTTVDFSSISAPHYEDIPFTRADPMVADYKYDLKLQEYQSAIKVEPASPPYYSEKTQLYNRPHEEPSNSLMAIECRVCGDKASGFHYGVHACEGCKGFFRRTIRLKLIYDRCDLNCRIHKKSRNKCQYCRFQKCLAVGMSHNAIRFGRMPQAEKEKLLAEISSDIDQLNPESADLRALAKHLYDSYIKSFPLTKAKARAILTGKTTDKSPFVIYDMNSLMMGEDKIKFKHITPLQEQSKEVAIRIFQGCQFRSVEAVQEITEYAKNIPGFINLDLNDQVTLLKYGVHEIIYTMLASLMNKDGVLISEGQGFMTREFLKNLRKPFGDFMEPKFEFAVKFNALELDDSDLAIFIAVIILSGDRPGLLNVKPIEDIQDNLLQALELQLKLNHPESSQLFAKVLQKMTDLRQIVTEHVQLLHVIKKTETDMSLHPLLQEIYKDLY
Chain of frog Thyroid hormone Receptor alpha (TRa), thra-a (gene 397942) (P15204 whole entry, looked up, the tested form may be a part): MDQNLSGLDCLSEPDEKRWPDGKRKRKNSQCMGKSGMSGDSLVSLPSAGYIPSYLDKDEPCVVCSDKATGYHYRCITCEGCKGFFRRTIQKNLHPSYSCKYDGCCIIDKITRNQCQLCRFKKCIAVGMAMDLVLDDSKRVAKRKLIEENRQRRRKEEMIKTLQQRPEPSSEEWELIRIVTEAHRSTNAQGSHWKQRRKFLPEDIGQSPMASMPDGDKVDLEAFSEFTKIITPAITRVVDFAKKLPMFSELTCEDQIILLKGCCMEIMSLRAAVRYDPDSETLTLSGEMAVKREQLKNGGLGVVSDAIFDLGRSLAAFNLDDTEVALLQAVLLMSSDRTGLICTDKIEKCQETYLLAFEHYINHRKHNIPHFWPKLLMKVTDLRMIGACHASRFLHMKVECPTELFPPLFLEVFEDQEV
Chain of zebrafish Thyroid Hormone Receptor alpha (TRa), thraa (gene 30670) (Q98867 whole entry, looked up, the tested form may be a part): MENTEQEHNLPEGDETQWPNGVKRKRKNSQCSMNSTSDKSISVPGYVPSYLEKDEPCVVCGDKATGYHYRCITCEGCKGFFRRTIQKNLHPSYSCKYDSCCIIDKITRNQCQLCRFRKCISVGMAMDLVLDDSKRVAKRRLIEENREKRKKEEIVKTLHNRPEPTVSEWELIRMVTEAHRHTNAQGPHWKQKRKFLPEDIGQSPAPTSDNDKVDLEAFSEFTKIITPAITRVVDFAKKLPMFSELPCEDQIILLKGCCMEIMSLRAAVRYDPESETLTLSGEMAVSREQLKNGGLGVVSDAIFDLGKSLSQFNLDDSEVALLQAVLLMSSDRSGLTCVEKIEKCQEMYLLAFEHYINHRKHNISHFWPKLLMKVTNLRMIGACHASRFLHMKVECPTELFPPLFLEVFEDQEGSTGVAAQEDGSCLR
Chain of zebrafish Thyroid Hormone Receptor beta (TRb), thrb (gene 30607) (Q9PVE4 whole entry, looked up, the tested form may be a part): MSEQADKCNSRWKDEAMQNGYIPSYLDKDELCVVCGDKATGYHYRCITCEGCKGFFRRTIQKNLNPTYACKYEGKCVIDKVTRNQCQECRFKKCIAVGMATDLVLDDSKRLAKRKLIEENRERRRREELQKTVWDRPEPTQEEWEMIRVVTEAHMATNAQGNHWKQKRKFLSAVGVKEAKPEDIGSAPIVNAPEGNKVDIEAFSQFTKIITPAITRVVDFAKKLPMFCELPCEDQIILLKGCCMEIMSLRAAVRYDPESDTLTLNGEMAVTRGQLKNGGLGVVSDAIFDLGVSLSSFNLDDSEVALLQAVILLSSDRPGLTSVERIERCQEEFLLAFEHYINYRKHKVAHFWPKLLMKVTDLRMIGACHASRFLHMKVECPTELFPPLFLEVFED

Turning to `CCCCCCC(C=O)=Cc1ccccc1`, the result in test [1] was inactive.

As to `CCCCCCCCCCCCCCOS(=O)(=O)O`, the result in test [2] and in [1] was inactive.

The term AC50 denotes the concentration giving half of the maximal activity seen. With `CC(=O)[C@@]1(O)CC[C@H]2[C@@H]3CCC4=CC(=O)CC[C@]4(C)[C@H]3CC[C@@]21C`, the AC50 in test [3] was 87.6 µM (active) and 58.2 µM (active); in test [4], 124 µM (active) and 100 µM (active). Also, the outcome in test [5], in test [6], in test [7], in test [8] and in test [9] was inactive.

Take `CCCCCCC(CCCCCCCCCCC(=O)OCC(COC(C)=O)OC(C)=O)OC(C)=O` (stereo unspecified): the result in [2] and in test [1] was inactive.

Turning to `Cc1ccc(-c2cc(C(F)(F)F)nn2-c2ccc(S(N)(=O)=O)cc2)cc1`, the outcome in test [2] and in test [1] was inactive.

Take `CSc1ccc(Oc2ccc(S(N)(=O)=O)cc2CN(C)C)cc1C`: in [1], the result was inactive.

As for `C=CCc1ccc(OC)c(OC)c1`, the outcome in test [10] and in test [11] was inactive.

In the case of `CCc1nc(N)nc(N)c1-c1ccc(Cl)cc1`, in test [1], the result was inactive.

As for `Cc1ccc(C(C)(C)C)c(O)c1`, the result in test [1] was inactive.

On to `O=C1OC(c2ccc(O)cc2)(c2ccc(O)cc2)c2ccccc21`, for which, in test [2], the concentration at half-maximal activity (AC50) is 0.722 µM (active). In addition, in test [1], the result was inactive.

Turning to `CN(C)C(=O)NC1(c2ccccc2)CCN(CCC[C@]2(c3ccc(Cl)c(Cl)c3)CCCN(C(=O)c3ccccc3)C2)CC1`, the result in test [1] was inactive.

`CC(=O)OCC(COC(C)=O)OC(C)=O`: the outcome in [2] and in test [1] was inactive.

As to `Nc1nc(=S)c2[nH]cnc2[nH]1`, the half-maximal activity concentration (AC50) is 44.7 µM (active) in test [10] and 72.9 µM (active) in [11].

The record behind these values is PubChem BioAssay (EPA / NIEHS).
